NPC1 promoter act: NPC1 promoter activation; Huh7 NPC1 promoter luciferase reporter, 24 h; Potency, µM (highest dose often 9.22 µM), for inactives: at the highest dose activation, usual class: activators; 2.4% of 320,000 active; AID 485313; note: % of control where 0% means no effect; nearly all actives have a fitted effect of over 60% in size
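In 1536-well qHTS, Huh7 cells harboring an NPC1 promoter–luciferase construct received compound for 24 h; activation was quantified by luminescence following luciferase reagent addition.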
FLuc modulator: inhibits or activates purified firefly luciferase, miR-21 counter-screen. P08659. purified FLuc, Km substrates, luminescence inhibition. Potency, µM (top dose mostly 57.5 µM), for the others: at the top dose activity change, negative = inhibition, usual class: inhibitors. 6.9% of 360,000 active. AID 588342;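 note: plate controls were vehicle for no effect and reference inhibitor for full effect; nearly all actives have a fitted effect of over 55% in size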
Target sequence (P08659 whole entry, looked up): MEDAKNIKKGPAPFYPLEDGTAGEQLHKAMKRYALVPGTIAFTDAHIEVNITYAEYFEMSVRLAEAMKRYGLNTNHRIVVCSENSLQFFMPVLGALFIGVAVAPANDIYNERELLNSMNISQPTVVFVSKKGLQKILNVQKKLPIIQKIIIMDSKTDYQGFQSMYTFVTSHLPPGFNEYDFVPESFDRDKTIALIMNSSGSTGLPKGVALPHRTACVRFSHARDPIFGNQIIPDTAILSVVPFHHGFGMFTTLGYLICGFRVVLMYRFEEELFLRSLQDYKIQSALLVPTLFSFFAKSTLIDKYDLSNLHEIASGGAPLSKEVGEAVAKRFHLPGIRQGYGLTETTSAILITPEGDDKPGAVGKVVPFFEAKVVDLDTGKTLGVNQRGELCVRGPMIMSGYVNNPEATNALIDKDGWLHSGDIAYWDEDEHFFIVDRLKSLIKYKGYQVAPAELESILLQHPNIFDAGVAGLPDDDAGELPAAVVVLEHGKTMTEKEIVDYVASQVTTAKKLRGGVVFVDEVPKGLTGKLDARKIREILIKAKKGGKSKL
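Purified P. pyralis luciferase, 10 nM final, with Km-level 10 uM D-luciferin and 10 uM ATP in 50 mM Tris acetate pH 7.5, 10 mM Mg acetate, 0.01% Tween-20, 0.05% BSA; 6-point qHTS titration about 60 µM downward; luminescence read.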
SMN2 splice enh: SMN2 splice variant enhancement | Potency, µM (highest dose often 46.1 µM), for inactives: at the top dose activity change, positive = activation, hits mostly activators | HEK293 SMN2-luciferase splicing reporter, luminescence, 30-36 h | 2.8% of 210,000 active; note: % of control where 0% means no effect; nearly all actives have a fitted effect of over 55% in size
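qHTS luciferase splicing reporter: luminescence rises when SMN2 exon 7 is included in transfected HEK293 cells. Compound exposure lasted 30-36 h at 37C, with 4.5 mM final sodium butyrate as control, followed by a ONE-Glo read.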
Luc counter: blocks Kinase-Glo luciferase, a counter-screen artifact; Kinase-Glo luciferase, ATP luminescence, 8 min; Potency, µM (highest dose often 38.3 µM), for the others: top-dose activity change, negative = inhibition, usual class: inhibitors; AID 1379; 0.28% of 200,000 active; note: % is set by controls: 0 for no effect and ±100 for the full control effect; nearly all actives have a fitted effect of over 60% in size
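Substrate mix (final 50 mM imidazole pH 7.2, 50 mM KCl, 7 mM MgCl2, 10 uM ATP, 0.01% Tween 20, 0.05% BSA) plus pin-tool compound, then Kinase-Glo detection mix; 8 min ambient, luminescence read.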
Rab9 promoter act: activates the Rab9 promoter; Huh7 Rab9 promoter-luciferase reporter, luminescence, 24 h; Potency, µM (titrated, usually from 9.22 µM), inactives show at the highest dose activation, negative = inhibition, usual class: activators; 2.8% of 320,000 active; note: % of control where 0% means no effect; nearly all actives have a fitted effect of over 60% in size
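Huh7 cells stably carrying Rab9 promoter–luciferase reporter, plated 1500 cells/well, compound added after 2 h and incubated 24 h at 37 °C; luciferase luminescence then read after 10 min with detection reagent.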
ELG1 genotox: induces genotoxicity in HEK293T cells with luciferase-tagged ELG1 | Potency, µM (highest dose often 46 µM), for the others: top-dose activity change, positive = activation, usual class: activators | HEK293T ELG1-luciferase reporter, luminescence, 16 h | 1.3% of 330,000 active; note: % of control where 0% means no effect; nearly all actives have a fitted effect of over 60% in size
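16 hr compound incubation (37 °C, 5% CO2) of HEK293T cells carrying luciferase-tagged ELG1; luciferase then measured by ONE-Glo luminescence after 30 min at RT.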
* hit, by the source's call; u = inconclusive; x = no result given; [ ] = another dose, or the depositor's remark. In the library only some 7.5% were active in any assay of this set; here they are far more common. Calls come from the whole dose curve; as a rule, active = well fitted curve in the direction sought with a large enough effect; inconclusive = small, poorly fitted or top-dose-only effect, or another doubt; inactive = no such curve, though single readings can be large; an effect the other way counts as inactive or inconclusive. Potency is the fitted concentration of half-maximal effect.

SMILES | NPC1 promoter act | FLuc modulator | SMN2 splice enh | Luc counter | Rab9 promoter act | ELG1 genotox
CCOC(=O)c1c(NC(=O)/C=C/c2ccc(OCC)cc2)sc(C(C)=O)c1C | x | -1% | 2% | x | x | x
Cc1cc(NC(=O)COC(=O)c2ccccc2Cl)no1 | x | x | x | x | x | -2%
CCOc1ccc(C(=O)Nc2ccc(S(=O)(=O)N3CCOCC3)cc2)cc1OCC | 15% | 0% | -6% | -5% | 1% | 3%
CC(=O)c1cccc(NC(=O)NC2CCCCC2)c1 | 3% | u | 13% | 12% | -5% | 1%
COc1ccc(/C(C)=N/NC(=O)c2ccc(NS(=O)(=O)c3cccs3)cc2)cc1 | 2% | 21µM* | x | x | -3% | 2%
O=C(Nc1cccc(F)c1)c1ccc(-c2ccccc2)s1 | x | 2.1µM* | 16% | x | x | x
O=C(/C=C/Nc1cccc(C(F)(F)F)c1)c1ccco1 | 21% | 11µM* | u | -7% | u | u
CCOc1ccc(NS(=O)(=O)c2ccc3c(c2)NC(=O)CCS3)cc1 | x | -9% | x | x | x | x
CC1=NN(c2ccc(C)cc2)C(=O)/C1=C/c1ccc(-c2cc([N+](=O)[O-])ccc2O)o1 | 0% | 12µM* | x | x | -4% | -7%
CC1CCCCN1C(=O)Cn1c(SCC(=O)N(C)c2ccccc2)nc2ccccc21 (stereo unspecified) | x | -1% | x | x | x | x
Cc1cc([N+](=O)[O-])nn1CC(=O)N1c2ccccc2CC1C (stereo unspecified) | -1% | 1% | -5% | -1% | -6% | 1%
COc1cccc(CNC(=O)Cc2csc3ccccc23)c1OC | x | -18% | -3% | x | x | x
O=C(/C=C/c1cccs1)NC(=S)Nc1ccccc1 | 19% | 27µM* | 15% | 1% | u | 1%
COc1ccc(/C(C)=N/NC(=O)c2nc(C)cc(C)n2)cc1 | u | 24µM* | 11µM* | -6% | u | 5.6µM*
CN(C)c1ccc(/C=C(\Cl)c2nc3ccccc3s2)cc1 | 2.5µM* | 1.2µM* | -111% | 13µM* | 1µM* | u
COc1ccc(-n2nc3cc(C)c(NC(=S)NC(=O)c4ccccc4C)cc3n2)cc1 | 1% | 2.4µM* | 9% | 4% | 16% | u
Cc1ccccc1CCNC(=O)c1ccc2c(c1)nc1n2CCOC1 | x | 6µM* | x | x | x | x
CCOC(=O)N1CCC(NC(=O)c2cnn(-c3ccc(F)cc3)c2-n2cccc2)CC1 | x | 2% | x | x | x | x
Cc1nc2ccc(NC(=O)c3ccc(Cl)nc3)cc2s1 | 14% | u | x | x | 21% | 1%
COc1cc(N=c2ssnc2Cl)cc(OC)c1OC | -4% | 15µM* | -4% | 1% | 1% | -8%
CC1CCCC(C)N1C(=O)CSc1nnc(-c2cccs2)o1 (stereo unspecified) | 1.1µM* | 12µM* | 11µM* | -1% | 1.6µM* | u
CCc1cccc(C)c1NC(=O)C1CCN(S(=O)(=O)c2c(C)noc2/C=C/c2c(C)cc(C)cc2C)CC1 | x | 2% | x | x | x | x
CC(C)CN(/C=N/c1sc2c(c1C#N)CCCCC2)CC(C)C | 5% | -12% | -11% | 1% | 16% | 2%
Cn1c(-c2ccc3ccccc3n2)nc2cnccc21 | 4µM* | 8.5µM* | 99% | -7% | 2.2µM* | u
CC(C)(C)c1nnc(NC(=O)Nc2ccc(Cl)cc2)s1 | u | -2% | x | x | u | -3%
SMILES | NPC1 promoter act | FLuc modulator | SMN2 splice enh | Luc counter | Rab9 promoter act | ELG1 genotox
O=C(Nc1cc(Cl)cc(Cl)c1)c1ccc(F)c(S(=O)(=O)N2CCN(c3ccccc3F)CC2)c1 | x | -2% | x | x | x | x
CCn1c(-c2sc(-c3ccccc3)nc2C)n[nH]c1=S | 2% | -9% | 5% | -2% | -2% | 0%
CCCN1CCN(c2ncc3c(n2)CCN(Cc2ccc(OC)c(OC)c2OC)C3)CC1 | x | -1% | x | x | x | x
COc1ccccc1/C=N/NC(=O)c1cccc2ccccc12 | -1% | -2% | x | x | -3% | -2%
CCOC(=O)c1ccc(-c2ccc(C=O)o2)cc1 | u | 24µM* | x | x | u | u
Cc1c(C(=O)Nc2ccc(F)cc2F)nnn1-c1ccccc1Br | x | -1% | x | x | x | x
CCn1c(=O)c2c(nc(SCC(=O)Nc3ccccc3)n2C)n(C)c1=O | 0% | 1% | x | x | 0% | 3%
Cc1nc2ccccn2c1C(=O)NCc1ccc2c(c1)OCO2 | -7% | 5% | -38% | -2% | 1% | 1%
COc1cccc2sc3ccc(C#CC4(N)CCCCC4)cc3c(=O)c12 | 24% | 19µM* | x | x | 21% | 11%
CCOc1ccc(NC(=O)CSc2ccc(-c3ccccn3)nn2)cc1 | 1% | -8% | x | x | 0% | 15%
CN1C(=O)/C(=C/c2ccc(C(F)(F)F)cc2)Sc2ccc(C(=O)N3CCN(c4ccccn4)CC3)cc21 | -6% | 8.5µM* | x | x | -6% | -12%
COc1ccc(N/N=C(\C#N)C(=N)SCc2ccccc2)cc1 | -4% | 27µM* | -5% | -4% | -8% | -12%
CCCCOc1ccc(C(=O)Nc2cccc(-c3nc4cccnc4s3)c2)cc1 | x | 1% | x | x | x | x
O=C(CCNC(=O)c1ccccc1)NCc1ccccc1F | 10% | 2.7µM* | x | x | 19% | 11%
COc1ccc(NC(=S)c2ccccc2)cc1 | u | 11µM* | 14µM* | -3% | u | u
O=C(Nc1ccc2nc(-c3ccc4nc[nH]c4c3)[nH]c2c1)c1cccs1 | -1% | 21µM* | -7% | 1% | -3% | -1%
CC(C)c1ccc(NC(=O)C2Cc3ccccc3N2C(=O)c2ccccc2)cc1 (stereo unspecified) | x | -2% | x | x | x | x
Cc1ccc(/C=N/NC(=O)c2cccs2)cc1[N+](=O)[O-] | u | 7.6µM* | u | -2% | u | 9%
Cc1cccc(-c2noc(-c3cc(C(C)C)[nH]n3)n2)c1 | x | 4.8µM* | x | x | x | x
COc1ccc(OC)c(C2CC(=O)Nc3cc(OC)c(OC)c(OC)c32)c1 (stereo unspecified) | 0% | 7% | u | -4% | -5% | 18µM*
Cc1ccc(C2CC(=O)N(Cc3ccccc3)c3c2c(C)nn3-c2nc(C)cc(C)n2)cc1 (stereo unspecified) | x | 3% | x | x | x | x
COCCCN1CN(S(=O)(=O)c2ccc(C)cc2C)c2nc3ccccc3nc21 | -1% | 7% | x | x | -3% | 2%
O=[N+]([O-])c1cc(/C=N/O)ccc1Oc1cccc(Cl)c1 | -8% | -13% | -6% | -5% | -12% | 14%
